In the supplement of paper PMC6555819:

What was measured:
Experiment in all cases: PBM binding z-score (relative to random genomic background probes); higher = stronger binding; sequences stand for … in GC…GCGATTGACAGCGTAGAATGAAGG
[1] = system: RARb homodimer (NR concentration 270 nM)
How it was run: (§1)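 Binding buffer was PBS pH 7.4 with 2% milk, 0.02% Triton X-100, 1 mM DTT, 0.2 mg/mL BSA and 0.4 mg/ml salmon testes DNA. In it, ligand-free nuclear receptor dimers were incubated 1 h on custom Agilent 4×180K protein-binding microarrays carrying double-stranded probes. Antibodies against each partner (one per run) detected binding, and z-scores were calculated against random background probes after regression normalization of scanned fluorescence.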

[2] = system: RARg:RXRa (NR concentration 270 nM, RXRa partner concentration 90 nM)
How it was run: as §1

[3] = system: RARg homodimer (NR concentration 270 nM)
How it was run: as §1

[4] = system: RXRa DBDmut IVT, anti-RXR (DBD mutation: RXRa K156A/R161A, NR concentration 90 nM)
How it was run: as §1

[5] = system: RXRa homodimer (NR concentration 180 nM)
How it was run: as §1

[6] = system: THRa:RXRa (NR concentration 90 nM, RXRa partner concentration 90 nM)
How it was run: as §1

[7] = system: THRa homodimer (NR concentration 90 nM)
How it was run: as §1

[8] = system: VDR homodimer (NR concentration 270 nM)
How it was run: as §1

Sequence | PBM binding z-score [1] | PBM binding z-score [2] | PBM binding z-score [3] | PBM binding z-score [4] | PBM binding z-score [5] | PBM binding z-score [6] | PBM binding z-score [7] | PBM binding z-score [8]
ACTCGGAGGACAAAGGTCAGATCTACGCCAGTGA | 4.47 | 5.88 | 5.52 | 1.38 | 4.78 | 3.36 | 0.695 | 1.27
CCTTTCGGGTCAAGGTTATAGCACGGGTGGTACG | 3.76 | 5.07 | 5.07 | 2.03 | 5.56 | 3.97 | 3.16 | 1.97
TCATCTAGGTAAAGGTGAAAGTCGAACGATATGA | 1.65 | 1.58 | 1.28 | 0.923 | 2.08 | 1.75 | 0.0366 | 0.215
CGTCAATGTTCAAGGTAACGTAACAGAAAGCAGC | -0.0496 | 0.0962 | 0.453 | 0.148 | 0.198 | 1.56 | 1.19 | 0.0285
GCTGCTAGCTCAACTGATGGTCAGCTAAAGCTCG | -0.699 | -0.731 | -0.78 | -0.306 | -0.88 | -0.877 | -1.48 | -1.04
TCTAGTTGGTCACGGATGTCACACACGACGGGTA | 1.57 | 1.43 | 1.91 | 0.683 | 1.15 | 0.409 | 0.417 | 0.656
CCTGGTTGGTCAGGAGGTCACACACCGGATATGA | 4.02 | 4.98 | 4.31 | 0.0446 | 4.57 | 3.37 | 2.1 | 2.44
CGTCCAAGCTCAAGGTCAGTGAAAGAGACTCGAA | 3.16 | 2.55 | 3.24 | 0.755 | 1.81 | 2.87 | 1.83 | 1.18
TTCCCAAGGTGAAGGTCGTTGATCCCTCTGTAGA | 1.87 | 1.35 | 1.04 | -0.0232 | 1.74 | 2.52 | 1.11 | 0.952
TCAGACAGCTGAAGGTAACTCAGGTACGCAGTCG | -0.661 | -0.115 | -0.24 | 0.764 | 0.413 | 1.05 | -0.685 | -0.186
GCTATTAGTTGAAGGGGCAACCGAATGATTCTCG | 0.855 | 0.206 | 0.529 | 0.928 | 0.206 | 0.0187 | -0.194 | 0.212
CGTCCAAGGTCAGAGAGGTCAGTGAGTGCCGAGT | 5.29 | 6.35 | 7.09 | 3.37 | 5.51 | 4.37 | 3.07 | 6.07
GATACAGGGTCACGGCCAGAGTACGCGTATTGAT | 3.98 | 6.54 | 6.18 | 2.92 | 7.78 | 4.17 | 2.03 | 3.26
ACTAGCAGGCCAAGTTTGGGTCACGCAAACAAAG | 2.72 | 3.25 | 2.19 | -0.213 | 1.71 | 3.3 | 1.78 | 0.403
TAACCTAGGTCATTCAGGGGCCAGTATAGAAAGC | 3.95 | 6.73 | 5.25 | 2.62 | 3.87 | 3.83 | 1.26 | 2.58
TTACCAAGGTGAGCTGATGTCGTTGATCCAACTC | 0.273 | 0.225 | 0.147 | -0.369 | 0.239 | 1.48 | 0.0669 | -0.492
TCATATAGGTAAATGCTAGGTGAACGTCCGATCT | 0.575 | 0.645 | 0.417 | 1.4 | 0.952 | 1.56 | 0.84 | 0.0802
TCATATAGGTAATACAGGTGAAATTCGGCATCTA | 0.536 | 0.764 | 0.496 | 1.51 | 1.34 | 1.04 | 0.421 | 0.0975
GCAGACAGGTGAAACGCAGGTCACTCAGGGTGGC | 3.35 | 5.21 | 2.47 | -0.32 | 2.43 | 3.6 | 0.663 | 0.199

Sequence | PBM binding z-score [1] | PBM binding z-score [2] | PBM binding z-score [3] | PBM binding z-score [4] | PBM binding z-score [5] | PBM binding z-score [6] | PBM binding z-score [7] | PBM binding z-score [8]
ACTATTAGTTGAGACGAGGGGAACCGATAGGTTG | -0.242 | 0.21 | 0.42 | 0.612 | 0.177 | 1.13 | -0.473 | 0.00117
ATTACAGGGTCATCGTAGGCCAGAGTACGCACAG | 3.91 | 5.86 | 5.41 | 3.6 | 6.79 | 4.86 | 1.78 | 3.83
AGAATGAGGTTATTAAGAACAGGGAATTGCGGTC | 0.842 | 1.14 | 0.783 | 2.06 | 1.67 | 2.23 | 0.503 | 1.27
CTCGAAAGGTCGGGCTCAGGTGAGTATACCAAAC | 2.49 | 4.07 | 3.19 | 0.869 | 3 | 3.46 | 1.06 | 0.356
ACTAGCAGGCCGAGGGTCACTCAAGATTAGTCCG | 2.43 | 2.41 | 2.14 | 0.267 | 2.49 | 1.91 | -0.126 | 0.527
CTACCAAGGTGAACAAGGTCGTTAATTACTATTC | 2.04 | 1.86 | 1.55 | 1.48 | 1.91 | 3.19 | 1.99 | 2.64
CCTACTGGGCCATCAGCTCATTGATATCAACGTT | -0.431 | -0.217 | 0.0511 | -0.384 | -0.717 | -0.526 | -0.399 | -0.517
TCTAGTTGGTAACGGAGGTCACACACGACGGGTA | 4.04 | 3.79 | 3.14 | 0.917 | 4.14 | 3.54 | 2.41 | 2.47
CGTACAAGGTCAGAGAGGTCAGTGAATGCCGAGT | 5.31 | 6.28 | 7.24 | 3.52 | 5.95 | 4.23 | 2.64 | 6
CCTACTGCGCCATCAGGTCATTGATATCAACGTT | 2.85 | 1.59 | 1.53 | 1.5 | 1.3 | 3.49 | 3.56 | 2.17
CCTACCGGGCCAAAGGTCATTGATTCCAATGCTC | 4.57 | 5.86 | 4.58 | 0.593 | 6.64 | 3.68 | 1.12 | 2.38
ACAGACAGGTGGTGAAGGTAACTCAGGCTATCAT | 0.218 | 0.00728 | -0.0161 | -0.443 | 0.0945 | 0.769 | 0.206 | -0.381
TAGCCTAGGTCATTTAGGGGCCAGTATAGAAAGC | 3.12 | 5.9 | 4.36 | 1.98 | 2.63 | 3.47 | 0.467 | 1.63
CTACCAAGGTGAATAAGGTCGTTGATTACTATTC | 2.05 | 1.54 | 1.21 | 1.38 | 1.71 | 3.6 | 2.67 | 2.68
TAGCCTAGGTCAGATCGGGCCAGTATGCGCTATA | 2.29 | 2.85 | 3.88 | -0.301 | 1.48 | 4.04 | 0.0471 | -0.51
AGAATGAGGTTATTAAGATCAGGAAATTGCGGTC | 0.491 | 1.3 | 0.9 | 1.99 | 1.75 | 2.06 | 0.497 | 1.18
CAAACTAGGGCACGAAAGGTCAAAGTCGAATGAC | 5.2 | 6.2 | 5.83 | 1.44 | 6.29 | 4.84 | 0.977 | 1.87
TCTATTAGTTGAAGAGCAACCGACGAGTCCGTTT | -0.385 | -0.11 | -0.0161 | 1.36 | 0.301 | -0.14 | -0.463 | 1.23
AGTCAAAGTTCACTAGGTAACGTAGGATTCAGCT | 3.85 | 4.87 | 5.63 | 4.05 | 3.74 | 1.98 | 0.256 | 3.59

Sequence | PBM binding z-score [1] | PBM binding z-score [2] | PBM binding z-score [3] | PBM binding z-score [4] | PBM binding z-score [5] | PBM binding z-score [6] | PBM binding z-score [7] | PBM binding z-score [8]
TAGCCTACGTCATTCAGGGGCCAGTATAGAAAGC | 0.534 | 0.54 | 0.097 | -0.122 | 0.286 | 0.215 | -0.39 | -0.343
GTACCAAGGGGAATAGGTCGTTGATGAGTAGGCG | 0.74 | 0.528 | 0.371 | -0.365 | 0.651 | 0.124 | -0.309 | 0.49
ACAGACAGGTGCTGAAGGTAACTCAGGCTATCAT | -0.511 | -0.0198 | 0.00684 | -0.376 | -0.0891 | 0.3 | -0.356 | -0.984
CCTCGGAGGACAGAAAGTCAGAGCTGTCCGCTTT | -0.167 | -0.265 | 0.0547 | -0.146 | -0.788 | -0.441 | -0.747 | -0.657
GTACCAAGGTGAATAGGTCGTCGATGAGTAGGCG | 2.07 | 2.91 | 1.67 | -0.36 | 2.1 | 2.11 | 0.363 | -0.13
CGAACGAGGGCCTGAGTTGATAGCAAATGCCGAT | -0.782 | -0.386 | -0.326 | 0.337 | -0.236 | -0.563 | -0.666 | -0.394
CCTATTAGTGGACCATAAGGGCAACCGAAGCTCG | 1.53 | 0.433 | 0.657 | 0.115 | 0.31 | 1.38 | 0.862 | 0.415
ATCGAAAGGTCGAGGGGAGTATAGAGAAAGGGAA | 2.84 | 4.18 | 4.21 | 1.4 | 3.94 | 2.05 | 0.272 | 0.958
AGAATGAGGTTAAGAGCAGGGAAACAGAATACAT | 0.878 | 2 | 1.27 | 0.729 | 2.46 | 2.19 | 0.347 | 0.0105
TCTTGTAGATCAAAGGTTAGGAAAGCCGAAGCCT | 0.876 | 0.902 | 0.458 | 0.579 | 2.08 | 0.654 | -0.709 | -0.493
GCTGCTACGTCAACTGATGGTCAGCTAAAGCTCG | -0.272 | -0.163 | -0.441 | -0.129 | -0.367 | -0.498 | -0.948 | -0.701
CCTAGCACGCCAATCTGGGTCACTCAAGGCTTGA | 1.94 | 0.768 | 0.494 | 0.349 | 0.974 | 2.61 | 0.789 | 0.435
GCTAGCAGGCCATTTGGGTGACTCAATGACGGGC | -0.273 | -0.23 | 0.0183 | -0.541 | -0.076 | 0.189 | -0.653 | -0.481
CCTCTGAGGACAACAGGAGGTCAGAGCTGCCAGA | 3.48 | 3.66 | 3.51 | 1.29 | 1.78 | 3.92 | 3.02 | 1.69
TTACGAAGGTGAAGGTCGTTGATCCCTCTGTAGA | 1.84 | 1.38 | 1.26 | 0.133 | 1.93 | 1.52 | 0.135 | 0.942
TTACCTAGGTGAGCTGAGGTCGTTGATCCAACTC | 1.32 | 0.757 | 0.325 | 0.055 | 1.01 | 4.18 | 2.11 | 1.73
TCAGACAGGTGAAGGTAACTTAGGTACGCAGTCG | 0.872 | 0.797 | 0.756 | 1.19 | 1.14 | 1.86 | 0.691 | 0.508
CCTTACGGGTCGCGAGGTTATAGCACGACGAGCG | 1.57 | 3.39 | 2.09 | 0.0933 | 4 | 2.25 | 0.349 | 0.904
CAAACTAAGTCAAGAGGTCAAAGTCCGCTTCCCG | 4.49 | 5.8 | 4.46 | 2.11 | 6.2 | 3.92 | 1.7 | 4.04
